Common to all, as to test: log2 ratio of Biotin-Ahx-Ub-VS probe labelling (fragment/DMSO); higher = less target engagement (more negative = stronger competition), active = hit call of the paper (q ≤ 0.05, log2 ratio ≤ -1)
Common to all, as to conditions: compound concentration: 200 uM; treatment time: 3 h

Experiment [1] addresses T1, OTUD6B (UniProt Q8N6M0).
T1 sequence (whole entry): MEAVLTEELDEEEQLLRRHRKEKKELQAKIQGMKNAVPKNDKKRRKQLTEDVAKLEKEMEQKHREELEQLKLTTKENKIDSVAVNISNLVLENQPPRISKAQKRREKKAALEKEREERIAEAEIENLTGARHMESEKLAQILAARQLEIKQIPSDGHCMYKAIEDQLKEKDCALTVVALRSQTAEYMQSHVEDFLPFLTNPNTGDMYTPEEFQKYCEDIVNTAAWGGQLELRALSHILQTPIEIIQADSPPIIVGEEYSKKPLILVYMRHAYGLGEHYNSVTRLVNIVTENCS
The procedure, abridged:
(§1)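 Labelled DUBs were enriched with NeutrAvidin, digested with LysC and trypsin, and run by diaPASEF LC-MS/MS. The labelling used Biotin-Ahx-Ub-VS at 0.5 µM final for 1 h on HEK293T lysate (495 µg per sample) previously treated in triplicate with fragment at 200 µM or vehicle for 3 h. Values are average log2 fragment/vehicle ratios by unpaired t-test on global-median-normalised Spectronaut quantities of proteins with ≥2 unique peptides.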

Experiment [2] has as its target T2, OTUD7B (UniProt Q6GQQ9).
T2 sequence (whole entry): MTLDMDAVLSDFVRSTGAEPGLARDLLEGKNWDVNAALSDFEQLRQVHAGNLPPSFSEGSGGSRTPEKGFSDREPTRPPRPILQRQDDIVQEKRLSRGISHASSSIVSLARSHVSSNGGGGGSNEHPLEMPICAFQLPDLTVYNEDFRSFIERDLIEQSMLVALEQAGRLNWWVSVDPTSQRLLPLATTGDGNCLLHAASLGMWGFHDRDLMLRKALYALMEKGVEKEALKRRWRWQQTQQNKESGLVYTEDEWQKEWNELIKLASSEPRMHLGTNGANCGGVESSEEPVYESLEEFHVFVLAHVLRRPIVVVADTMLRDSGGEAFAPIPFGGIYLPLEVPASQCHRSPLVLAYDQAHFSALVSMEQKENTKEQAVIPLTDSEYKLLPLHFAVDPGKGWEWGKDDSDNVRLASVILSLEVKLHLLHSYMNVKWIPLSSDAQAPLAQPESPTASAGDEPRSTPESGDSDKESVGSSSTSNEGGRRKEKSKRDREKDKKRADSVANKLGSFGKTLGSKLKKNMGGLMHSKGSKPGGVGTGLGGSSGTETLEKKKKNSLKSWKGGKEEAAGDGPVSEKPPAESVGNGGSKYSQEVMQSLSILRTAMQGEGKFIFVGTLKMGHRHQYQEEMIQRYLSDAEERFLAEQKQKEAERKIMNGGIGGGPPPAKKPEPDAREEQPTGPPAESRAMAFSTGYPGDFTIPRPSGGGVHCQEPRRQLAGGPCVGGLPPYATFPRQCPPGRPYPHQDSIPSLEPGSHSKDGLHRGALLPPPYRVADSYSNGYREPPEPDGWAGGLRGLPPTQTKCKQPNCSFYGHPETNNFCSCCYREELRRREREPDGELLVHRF
The procedure, abridged:
as §1

Experiment [3] deals with PRPF8 (UniProt Q6P2Q9). The procedure, abridged: as §1
Experiment [4] concerns the target T3, PSMD7 (UniProt P51665).
T3 sequence (whole entry): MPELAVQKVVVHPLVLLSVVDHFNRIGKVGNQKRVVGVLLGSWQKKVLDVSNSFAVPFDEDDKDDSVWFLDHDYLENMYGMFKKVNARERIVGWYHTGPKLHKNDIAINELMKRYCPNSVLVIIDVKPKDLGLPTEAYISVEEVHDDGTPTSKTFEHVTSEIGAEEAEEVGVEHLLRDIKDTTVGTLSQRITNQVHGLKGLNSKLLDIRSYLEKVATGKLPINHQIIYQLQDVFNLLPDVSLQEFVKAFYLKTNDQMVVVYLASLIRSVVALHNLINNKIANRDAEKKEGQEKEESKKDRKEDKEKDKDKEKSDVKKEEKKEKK
In short, it runs like this:
as §1

The target of experiment [5] is UCHL1 (UniProt P09936). In short, it runs like this: as §1
The target of experiment [6] is T4, UCHL3 (UniProt P15374).
T4 sequence (whole entry): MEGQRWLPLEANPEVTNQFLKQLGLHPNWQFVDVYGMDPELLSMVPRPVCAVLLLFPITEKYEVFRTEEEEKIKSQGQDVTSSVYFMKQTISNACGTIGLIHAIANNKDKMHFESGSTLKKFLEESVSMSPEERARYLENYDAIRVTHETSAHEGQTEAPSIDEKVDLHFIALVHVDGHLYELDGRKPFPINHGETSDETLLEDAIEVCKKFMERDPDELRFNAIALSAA
In short, it runs like this:
as §1

Experiment [7] concerns the target T5, UCHL5 (UniProt Q9Y5K5).
T5 sequence (whole entry): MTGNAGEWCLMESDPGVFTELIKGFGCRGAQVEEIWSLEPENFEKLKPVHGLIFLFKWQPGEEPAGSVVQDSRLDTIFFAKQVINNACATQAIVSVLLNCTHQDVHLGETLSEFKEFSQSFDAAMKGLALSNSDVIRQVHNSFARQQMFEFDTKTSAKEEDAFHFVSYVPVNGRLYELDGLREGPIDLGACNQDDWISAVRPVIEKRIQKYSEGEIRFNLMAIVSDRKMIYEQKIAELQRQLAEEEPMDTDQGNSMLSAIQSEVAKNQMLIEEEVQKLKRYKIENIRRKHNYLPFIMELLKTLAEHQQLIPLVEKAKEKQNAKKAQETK
In short, it runs like this:
as §1

Experiment [8] concerns the target USP10 (UniProt Q14694). In short, it runs like this: as §1
Experiment [9] deals with T6, USP15 (UniProt Q9Y4E8).
T6 sequence (whole entry): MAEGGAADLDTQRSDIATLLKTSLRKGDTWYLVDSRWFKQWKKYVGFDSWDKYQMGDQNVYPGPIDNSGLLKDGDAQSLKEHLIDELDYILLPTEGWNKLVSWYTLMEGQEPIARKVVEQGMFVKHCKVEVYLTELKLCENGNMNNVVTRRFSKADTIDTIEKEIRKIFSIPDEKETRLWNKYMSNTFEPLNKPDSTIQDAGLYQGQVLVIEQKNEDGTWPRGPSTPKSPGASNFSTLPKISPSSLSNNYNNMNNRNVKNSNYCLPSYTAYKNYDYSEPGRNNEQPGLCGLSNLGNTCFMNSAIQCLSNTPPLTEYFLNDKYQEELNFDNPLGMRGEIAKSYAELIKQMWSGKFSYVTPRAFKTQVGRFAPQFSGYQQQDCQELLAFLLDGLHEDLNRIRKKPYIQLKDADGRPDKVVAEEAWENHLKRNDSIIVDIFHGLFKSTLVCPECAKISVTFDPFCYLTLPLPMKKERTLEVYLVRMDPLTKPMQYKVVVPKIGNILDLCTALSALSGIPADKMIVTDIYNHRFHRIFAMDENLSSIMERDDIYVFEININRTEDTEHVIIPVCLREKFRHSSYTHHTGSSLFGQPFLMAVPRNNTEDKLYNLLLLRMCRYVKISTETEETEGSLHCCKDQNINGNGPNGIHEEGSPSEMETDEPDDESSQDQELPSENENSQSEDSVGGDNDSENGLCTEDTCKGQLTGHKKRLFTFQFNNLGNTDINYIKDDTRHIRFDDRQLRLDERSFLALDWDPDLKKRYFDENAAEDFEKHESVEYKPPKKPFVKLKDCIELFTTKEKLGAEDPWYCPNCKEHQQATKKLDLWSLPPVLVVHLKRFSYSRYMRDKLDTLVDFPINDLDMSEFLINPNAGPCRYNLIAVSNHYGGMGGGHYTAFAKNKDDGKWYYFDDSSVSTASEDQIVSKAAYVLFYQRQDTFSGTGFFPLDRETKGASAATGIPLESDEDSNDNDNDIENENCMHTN
In short, it runs like this: as §1

For experiment [10], the target named is USP16 (UniProt Q9Y5T5). The procedure, abridged: as §1

Values without a mark were called inactive.

USP10, sequence (Q14694 whole entry): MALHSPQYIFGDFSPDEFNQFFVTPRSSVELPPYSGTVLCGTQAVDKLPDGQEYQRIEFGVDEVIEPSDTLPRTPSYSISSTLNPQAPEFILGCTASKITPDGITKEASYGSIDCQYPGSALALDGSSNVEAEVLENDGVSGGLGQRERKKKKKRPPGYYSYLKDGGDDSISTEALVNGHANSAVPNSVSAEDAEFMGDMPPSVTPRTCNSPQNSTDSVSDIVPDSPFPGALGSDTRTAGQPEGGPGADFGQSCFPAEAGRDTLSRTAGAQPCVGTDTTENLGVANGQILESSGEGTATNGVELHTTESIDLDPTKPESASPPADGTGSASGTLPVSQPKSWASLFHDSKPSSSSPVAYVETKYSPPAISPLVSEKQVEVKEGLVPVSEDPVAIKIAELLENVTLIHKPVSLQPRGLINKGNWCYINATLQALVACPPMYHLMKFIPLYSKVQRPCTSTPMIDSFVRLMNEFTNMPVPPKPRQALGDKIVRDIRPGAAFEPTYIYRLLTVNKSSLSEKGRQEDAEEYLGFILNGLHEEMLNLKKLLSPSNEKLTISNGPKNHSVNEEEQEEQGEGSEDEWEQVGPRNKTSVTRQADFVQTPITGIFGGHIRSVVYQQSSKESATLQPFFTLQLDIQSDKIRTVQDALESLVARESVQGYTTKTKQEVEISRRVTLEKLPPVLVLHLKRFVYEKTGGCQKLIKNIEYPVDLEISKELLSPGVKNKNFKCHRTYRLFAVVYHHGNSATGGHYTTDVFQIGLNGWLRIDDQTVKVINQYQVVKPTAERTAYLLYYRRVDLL
USP16, sequence (Q9Y5T5 whole entry, looked up): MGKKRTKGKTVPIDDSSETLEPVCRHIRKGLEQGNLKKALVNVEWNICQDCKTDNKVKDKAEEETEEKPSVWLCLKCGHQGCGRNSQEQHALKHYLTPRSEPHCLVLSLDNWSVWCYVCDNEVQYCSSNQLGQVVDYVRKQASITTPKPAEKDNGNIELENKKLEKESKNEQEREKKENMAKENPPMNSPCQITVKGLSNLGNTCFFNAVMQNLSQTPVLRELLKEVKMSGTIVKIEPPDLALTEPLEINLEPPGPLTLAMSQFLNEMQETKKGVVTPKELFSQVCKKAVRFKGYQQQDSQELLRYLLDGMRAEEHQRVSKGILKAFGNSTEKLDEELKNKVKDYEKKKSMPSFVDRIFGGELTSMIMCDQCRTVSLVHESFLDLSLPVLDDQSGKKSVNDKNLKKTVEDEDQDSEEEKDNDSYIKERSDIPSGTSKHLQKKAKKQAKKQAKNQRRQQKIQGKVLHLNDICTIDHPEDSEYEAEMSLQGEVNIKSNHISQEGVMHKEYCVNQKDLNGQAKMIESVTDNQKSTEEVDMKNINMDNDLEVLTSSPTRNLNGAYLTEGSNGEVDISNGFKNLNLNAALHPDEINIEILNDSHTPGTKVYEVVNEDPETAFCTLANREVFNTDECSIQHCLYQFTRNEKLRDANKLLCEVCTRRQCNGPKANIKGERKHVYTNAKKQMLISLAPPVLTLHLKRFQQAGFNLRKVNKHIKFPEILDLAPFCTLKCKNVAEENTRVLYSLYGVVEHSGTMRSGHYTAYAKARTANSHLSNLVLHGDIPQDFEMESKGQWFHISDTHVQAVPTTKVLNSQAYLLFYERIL
UCHL1, sequence (P09936 whole entry, looked up): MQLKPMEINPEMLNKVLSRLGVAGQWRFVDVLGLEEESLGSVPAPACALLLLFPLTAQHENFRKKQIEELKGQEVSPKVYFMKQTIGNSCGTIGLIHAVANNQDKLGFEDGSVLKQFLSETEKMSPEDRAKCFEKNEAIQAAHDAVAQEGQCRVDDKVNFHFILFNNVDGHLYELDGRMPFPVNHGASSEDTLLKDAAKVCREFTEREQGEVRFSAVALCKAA

On to `Cc1ccc(N(C(=O)CCl)C2C=CS(=O)(=O)C2)cc1` (stereo not given), for which the “log2 ratio of Biotin-Ahx-Ub-VS probe labelling” value (shortened to “log2 ratio”) in experiment [1] was 0.181; in experiment [2], -0.0624; in experiment [3], 0.0782; in [4], -0.0467; in experiment [5] it was -1.28 (active); in experiment [6], 0.419. The “log2 ratio” value in [7] was -0.13; in [8] it was -0.0181; in experiment [9], -0.145; in experiment [10] it was 0.19.

With `O=C(CCl)N1CCOC(CCc2ccccc2)C1` (stereo not given), the “log2 ratio” value is -0.215 in experiment [1]; -0.71 in experiment [2]; -0.0352 in [3]; -0.432 in experiment [4]; -1.46 (active) in experiment [5]; -0.025 in [6]. For the same compound, the “log2 ratio” value was -0.22 in [7], -0.258 in experiment [8], -0.374 in [9] and -0.411 in experiment [10].

As to `Cl.Cn1cnc2cc(CNC(=O)CCl)ccc21`, the “log2 ratio” value in experiment [1] was -0.108; in [2], -0.399; in experiment [3], 0.126; in experiment [4], -0.0706; in [5], -1.72 (active); in [6] it was 0.249. In addition, the “log2 ratio” value is 0.000192 in [7], -0.194 in experiment [8], -0.333 in experiment [9] and -0.459 in experiment [10].

For `Cc1nc(CN2CCCN(C(=O)CCl)CC2)no1.Cl`, the “log2 ratio” value in [1] was 0.121; in experiment [2], 0.0504; in experiment [3], 0.0827; in experiment [4] it was 0.166; in [5] it was -0.971; in [6], 0.331. Moreover, the “log2 ratio” value is -0.00418 in [7], 0.0299 in [8], -0.0311 in experiment [9] and -0.188 in [10].

As to `CC(NC(=O)CCl)c1noc(Cc2ccccc2)n1` (stereo not given), the “log2 ratio” value in experiment [1] was -0.409; in experiment [2], -0.724; in experiment [3], 0.0633; in [4], -0.49; in [5] it was -1.97 (active); in experiment [6], -0.00714. For the same compound, the “log2 ratio” value in [7] was -0.344; in experiment [8], 0.046; in experiment [9], -0.331; in experiment [10] it was -0.296.

For the compound `O=C(CCl)Nc1nc(-c2cccs2)cs1`, the “log2 ratio” value was -0.434 in [1]; -0.695 in experiment [2]; 0.14 in experiment [3]; -0.0595 in experiment [4]; -1.45 (active) in experiment [5]; 0.426 in experiment [6]. Also, the “log2 ratio” value was -2.61 (active) in experiment [7], -0.0951 in experiment [8], -0.354 in [9] and -0.00927 in [10].

Consider `Cc1cccc2nc(CCNC(=O)CCl)cn12.Cl`, for which the “log2 ratio” value in [1] is -0.459; in [2] it was -0.556; in experiment [3], -0.224; in experiment [4], -0.141; in experiment [5], -2.08 (active); in experiment [6], -0.0466. The “log2 ratio” value was -0.344 in experiment [7], -0.121 in experiment [8], -0.369 in experiment [9] and 0.0184 in experiment [10].

These data come from the supplement of paper PMC11732987, “Enantioselective OTUD7B fragment discovery through chemoproteomics screening and high-throughput optimisation” (Communications Chemistry, 2025).
